The campaign covered roughly 330,000 compounds. About 1,700 (0.52%) were called active. This is one part of a sample in which actives are shown more often than they occur. A number with no mark means an inactive call.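 How the source made its calls: active means GFP response versus DMSO above a set limit, roughly screen mean plus 3 SD (cut at about 180% in these data); inconclusive means fewer than 70 cells counted for a yeast strain; inactive means the rest.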

A short description of the assay: TOR pathway GLN3 branch reporter MEP2-GFP changes – S. cerevisiae, multiplex flow cytometry, MLPCN library, primary screen (AID 2016).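 Further: median GFP fluorescence of the barcode-gated MEP2-GFP cells per well.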 The note with it: S. cerevisiae MEP2-GFP strain, 3 h, at 10 µM, active compounds read high.
In the case of `NCCc1c[nH]c2ccc(O)cc12`, the GFP response vs DMSO was 206% [may fluoresce violet] (active). The value for `Cc1cccc2c(CCN)c[nH]c12` was 105%; that for `C/C(CCc1c[nH]c2ccccc12)=N\O` was 105%; that for `CCCOC(=O)C1C2c3ccccc3C(c3ccccc32)C1C(=O)O` (stereo not given) was 99.1%.

In the case of `COC1=CC=C2[C@H]3Cc4ccc(OC)c5c4[C@@]2(CCN3C)C1O5` (stereo not given in full), the GFP response vs DMSO was 106%.

Source of the values: PubChem BioAssay AID2016 (NMMLSC, 2009).
